Source: PubChem BioAssay (National Center for Advancing Translational Sciences (NCATS))
In the library only some 5.7% were active in any assay of this set; here they are far more common.
KB-V1 MDR tox: qHTS assay for MDR1-selective chemotherapeutics: Primary screen using the drug-selected MDR subline cells KB-V1 | KB-V1 MDR cells viability, CellTiter-Glo, 72 h | Potency, µM (top dose mostly 46.1 µM), hits mostly cytotoxic | hit rate 3.4% among 400,000; further: nearly all actives have a fitted effect of over 60% in size
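Drug-selected KB-V1 cells, grown in DMEM lacking phenol red with 10% FBS, receive compound titrations; after three days at 37 degrees C, surviving cell ATP is quantified by CellTiter-Glo luminescence and responses normalized and curve-fitted.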
HT1080NT lethal: qHTS for induction of synthetic lethality in tumor cells producing 2HG: qHTS for the HT-1080-NT fibrosarcoma cell line. HT-1080-NT fibrosarcoma viability, CellTiter-Glo ATP luminescence, 48 h. AID 686970, 2013. Potency, µM (series often up to 46.1 µM), inactives show at the highest dose activity, negative = less viability, usual class: cytotoxic. hit rate 1.6% among 360,000;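 further: NT is the 2HG producing partner of a matched IDH1 knockdown line; 0% = DMSO-treated cells and -100% = media-only wells without cells; nearly all actives have a fitted effect of over 55% in size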
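Fibrosarcoma NT cells, 750 per well in 5% FBS RPMI, were exposed to compound for 48 hours. Viability: CellTiter-Glo luminescence.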
KB-3-1 cytotox: qHTS assay for MDR1-selective chemotherapeutics: Primary screen using the parental adenocarcinoma cell KB-3-1 | KB-3-1 viability, CellTiter-Glo ATP luminescence, 72 h | Potency, µM (titrated, usually from 46.1 µM), actives largely listed as cytotoxic | hit rate 1.4% among 400,000; further: nearly all actives have a fitted effect of over 60% in size
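KB-3-1 cells, DMEM (no phenol red) + 10% FBS; compound by pin transfer, 72 h, 37 °C. Readout: CellTiter-Glo luminescence after 10 min. Data normalized, curve-fitted.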
HT1080 IDH1KD tx: qHTS for induction of synthetic lethality in tumor cells producing 2HG: qHTS for the HT-1080-IDH1KD cell line; HT-1080 IDH1 knockdown viability, ATP luminescence, 48 h; Potency, µM (series often up to 46.1 µM), for inactives: at the top dose activity, negative = toxicity, most hits filed as cytotoxic; hit rate 2% among 360,000;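 further: 0% = DMSO wells and -100% = cell-free medium wells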
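IDH1KD HT-1080 cells, 750/well, RPMI + 5% FBS; compound pinned after 2 h settling; 48 h, 37 °C; CellTiter-Glo luminescence; % activity normalised to DMSO and no-cell wells; curves fitted, classed by r2 and efficacy.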
Active calls of the source: *; i = inactive; ? = inconclusive; / = not tested or not shown; ! = repeats disagree; [ ] = dose if it differs, or a comment. The call rests on the fitted dose curve; in most records, active means well fitted curve in the direction sought with a large enough effect; inconclusive means small, poorly fitted or top-dose-only effect, or another doubt; inactive means no such curve, though single readings can be large; an effect the other way counts as inactive or inconclusive. Unless noted, on the % scale 0 is the no-effect control and ±100 the full control effect; potency means the concentration at half of the fitted maximal effect.

SMILES	KB-V1 MDR tox	HT1080NT lethal	KB-3-1 cytotox	HT1080 IDH1KD tx
Cc1c(C(=O)C(=O)N2CCCc3ccccc32)c2ccccc2n1C	?	8.2µM*	?	?
Cc1nn2c(N3CCCC3)c3c(nc2c1-c1ccccc1)CCC3	?	5%	i	-2%
CCOc1ccc(-c2cc(C(=O)O)c3ccccc3n2)cc1	i	?	i	11µM*
CCc1ccccc1Nc1ncnc2ccccc12	i	-11%	i	-1%
CCNC(=S)N=Nc1c(O)[nH]c2ccc(C(C)C)cc12	3.7µM*	2%	i	-21%
Oc1c(C(c2ccccc2F)N2CCOCC2)sc2nc(-c3ccco3)nn12 (configuration not stated)	i	/	i	/
COc1ccc(CCNC(=O)CSc2nnnn2-c2cccc(C(C)=O)c2)cc1OC	i	/	?	/
Cc1cc2nnc(SCc3ccc(F)cc3)n2c2ccccc12	?	/	i	/
CCOCCn1c(C)c(C(=O)OCC)c2cc(O)c3ccccc3c21	2.1µM*	0%	i	7%
O=C(N/N=C/C=C/c1ccccc1)c1n[nH]c2c1CCC2	1µM*	1.8µM*	1.3µM*	1.3µM*
CC1CCN(c2ccc(-c3nc(C(C)C)no3)cc2[N+](=O)[O-])CC1	i	/	i	/
CCCCC(=O)Nc1cccc(NC(=O)c2ccc3c(c2)OCO3)c1	13µM*	-27%	i	8%
Clc1cccc(CNc2nnnn2-c2ccccc2)c1	23µM*	-5%	?	-14%
COc1cccc(C2=CC(c3ccccc3F)n3ncc(C(=O)Nc4ccc(F)cc4)c3N2)c1 (configuration not stated)	i	/	?	/
CC1(C(=O)Nc2ccc(Cl)cc2)Cc2c(-c3ccc(C(N)=O)cc3)ccnc2O1 (configuration not stated)	i	?	i	?
Cc1cc(C)n(-c2nnc(SCC(=O)NC3CCCC3)c3ccccc23)n1	i	-23%	i	-15%
COC1=CC(=O)c2nc(Cl)ccc2C1=O	?	3.7µM*	?	2.9µM*
Cc1ccc2nc(-c3cccc(NS(C)(=O)=O)c3)cc(-c3ccccc3)c2c1	18µM*	-2%	?	-22%
O=C(c1ccc(Br)cc1)N(Cc1ccco1)c1ccccn1	i	/	i	/
COc1ccc(C(=O)Nc2cccc(OC)c2)cc1	i	-26%	?	-23%
CCCCn1c2c(c(=N)c3c1CCC3)CCC2	i	-17%	4.1µM*	-18%
Cn1c2ccccc2c(=O)c2ccc(C#Cc3ccc(N)cc3)cc21	i	?	i	?
Cc1nn2c(NCCN(C)C)c3c(nc2c1-c1ccccc1)CCCC3	?	15µM*	i	15µM*
CC1(C(=O)Nc2ccc3c(c2)OCO3)Cc2c(-c3cccc(C(N)=O)c3)ccnc2O1 (configuration not stated)	?	?	7.3µM*	3.7µM*
O=C(O)C1CC=CCC1C(=O)Nc1ccc(S(=O)(=O)N2CCCc3ccccc32)cc1 (configuration not stated)	i	?	?	5.6µM*
SMILES	KB-V1 MDR tox	HT1080NT lethal	KB-3-1 cytotox	HT1080 IDH1KD tx
CCN(C(=O)CCc1nc(-c2ccc(OC)cc2)no1)c1cc(OC)ccc1OC	16µM*	-12%	?	-10%
Cc1ccc(O)c(C(=O)c2cc(C(=O)NCCc3ccccc3)c(=O)n(CCc3ccccc3)c2)c1	i	8%	i	1%
CCOc1ccccc1N1CCN(C(=O)c2cc(S(=O)(=O)N3CCCCC3)ccc2C)CC1	i	-7%	i	-4%
CCn1c(SCC(=O)c2cccs2)nnc1-c1cccs1	i	2%	i	-5%
CCCNC(=O)C1CCN(S(=O)(=O)c2c(C)noc2/C=C\c2ccc(OC)cc2)CC1	i	15%	i	14%
CC(=O)C1=C(C)OC(N)=C(C#N)C1c1cc2cccc(C)c2nc1Cl (configuration not stated)	i	-1%	i	-14%
C#CCn1cnc2c(cnn2-c2ccc(F)cc2)c1=O	i	/	i	/
CCn1c(Cn2nnc(-c3ccccc3)n2)nnc1SCC(=O)N1CCOCC1	i	-5%	i	-3%
COc1ccc(CNn2c(-c3cccc(C)c3)nc3ccccc3c2=O)cc1OC	23µM*	0%	i	8%
CC(C)CNC(=O)c1cccc(NC(=O)c2ccc(Cl)c([N+](=O)[O-])c2)c1	21µM*	-3%	i	0%
CCCn1ccc2c(OCC(=O)Nc3ccc(C(F)(F)F)cc3)cccc2c1=O	i	/	i	/
COc1ccccc1NS(=O)(=O)c1cc(NC(=O)COc2ccccc2F)ccc1N1CCOCC1	4.6µM*	3%	i	2%
c1ccc(-n2ncc3c(NCC4CCCO4)ncnc32)cc1 (configuration not stated)	?	0%	i	-1%
CCC(=O)NCCCCCCNC(=O)CC	i	7%	i	20%
CCOC(=O)CSc1nc2sc(C)c(C)c2c(=O)[nH]1	?	8%	i	19%
CCCCC(O)(c1ccc(CC)cc1)C(CN1CCOCC1)c1ccccc1 (configuration not stated)	i	?	16µM*	?
O=C(CCNS(=O)(=O)c1ccc(Br)s1)Nc1ccc(Br)cc1	i	/	i	/
Oc1c(C(c2ccc(F)cc2)N2CCCC2)sc2nc(-c3ccco3)nn12 (configuration not stated)	i	/	i	/
Cn1c(SCc2cccc([N+](=O)[O-])c2)nc2ccccc2c1=O	2.6µM*	?	?	?
CCCN(CCC)S(=O)(=O)c1ccc(C(=O)Nc2nnc(CSC)o2)cc1	7.3µM*	?	6.5µM*	?
COc1ccccc1N=Cc1c(C)c(C#N)c2[nH]c3ccccc3n2c1=O	i	-1%	i	-3%
COc1ccc(/C=C/C(=O)OCC(=O)N2CCCC2)c(OC)c1	12µM*	10%	i	20%
COc1cc(/C=N/NC(=O)c2cc(-c3cccs3)nc3ccccc23)ccc1O	?	-23%	?	?
Cc1ccc2nc(-c3ccccc3)c(Cc3ccsc3)n2c1	21µM*	1%	?	-6%
Cc1ccc(OCC(=O)N/N=C/c2ccc([N+](=O)[O-])o2)cc1	?	?	i	?
